Among the data in PubChem BioAssay (NCATS) are Potency values, retold here.

Where “and” joins values, the source holds several entries; their conditions need not be identical. Equal values may be shown once. Calls of active or inactive are those of the source. Calls come from the whole dose curve.
Potency is the fitted concentration of half-maximal effect.

Glucocorticoid receptor (Homo sapiens), sequence (P04150 whole entry, looked up): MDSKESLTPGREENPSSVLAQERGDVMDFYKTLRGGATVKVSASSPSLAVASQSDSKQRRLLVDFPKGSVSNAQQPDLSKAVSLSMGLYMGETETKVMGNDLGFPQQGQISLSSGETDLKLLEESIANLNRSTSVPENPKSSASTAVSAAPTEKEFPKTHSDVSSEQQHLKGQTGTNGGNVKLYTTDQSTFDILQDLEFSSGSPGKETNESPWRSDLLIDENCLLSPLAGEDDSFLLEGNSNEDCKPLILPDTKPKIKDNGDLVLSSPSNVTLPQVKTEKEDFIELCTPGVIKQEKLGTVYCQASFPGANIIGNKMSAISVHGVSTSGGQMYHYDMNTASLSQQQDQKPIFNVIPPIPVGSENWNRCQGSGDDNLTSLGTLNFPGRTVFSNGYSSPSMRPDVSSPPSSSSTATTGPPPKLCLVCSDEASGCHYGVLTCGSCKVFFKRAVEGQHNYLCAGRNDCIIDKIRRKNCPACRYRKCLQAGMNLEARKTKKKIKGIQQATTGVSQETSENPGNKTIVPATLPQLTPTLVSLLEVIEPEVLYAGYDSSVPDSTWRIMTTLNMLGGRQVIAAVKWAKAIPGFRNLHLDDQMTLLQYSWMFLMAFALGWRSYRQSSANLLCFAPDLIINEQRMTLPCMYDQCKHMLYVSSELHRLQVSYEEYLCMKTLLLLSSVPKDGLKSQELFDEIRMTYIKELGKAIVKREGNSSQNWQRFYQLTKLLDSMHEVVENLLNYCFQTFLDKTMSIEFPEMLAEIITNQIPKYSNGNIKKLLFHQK

The test concerns the target Glucocorticoid receptor (Homo sapiens) (UniProt P04150). Nature of the test: GR-EFC Redistribution (AID 451). To be noted: CHO-K1 GR-EFC translocation, beta-gal luminescence, 2 h. From the text:
NIH Molecular Libraries Screening Centers Network [MLSCN]
NIH Chemical Genomics Center [NCGC]
The glucocorticoid receptor (GR) is a cytoplasmic receptor that belongs to the nuclear receptor family of ligand-dependent transcription factors. Upon glucocorticoid binding to its receptor, the glucocorticoid-GR complex translocates into the nucleus, where it binds as a dimer to specific DNA sequences (glucocorticoid response elements), enhancing or suppressing transcription of a wide variety of glucocorticoid-responsive genes. In addition to their important roles in normal physiology and metabolism, glucocorticoids are administered exogenously as treatments for a wide variety of allergic, autoimmune, and neoplastic conditions. Identification of compounds that modulate aspects of GR signalling would be useful in dissecting glucocorticoid response pathways as well as developing GR modulators with more targeted clinical effects.
Traditionally, GR modulators have been identified using receptor binding or direct transactivation assays. However, assays for glucocorticoid-dependent nuclear translocation can also be used to screen for compounds affecting GR signaling.
Immunocytochemical staining has been used to assay for GR translocation, but is not suitable for high throughout screening due to the multiple reagent addition and wash steps required. Recently, a novel cell-based GR assay in Enzyme Fragment Complementation (EFC) format was developed by DiscoveRx (Fremont, CA). The assay uses EFC of b-galactosidase (b-gal) as an indicator of GR-translocation in engineered CHO-K1 biosensor cells. The enzyme acceptor (EA) fragment of b-gal resides in the nucleus , as designed through the use of a proprietary set of sequence additions and modifications. The small peptide enzyme donor (ED) fragment of b-gal is fused directly to the C-terminus of GR, and is localized in the cytoplasm is the absence of receptor signaling. Upon binding to a GR ligand, the complex translocates to the nucleus, where intact enzyme activity is restored by complementation and b-gal activity is detected. We optimized this GR-EFC assay in homogenous 1536-well plate assay format for high throughput screening.
NCGC Assay Protocol Summary:
CHO-K1 cells stably expressing NLS-enzyme acceptor fragment (EA) of b-gal and GR-enzyme donor (ED) fragment of b-gal were maintained in F12 medium (Invitrogen, Carlsbad, CA) at 37 Celsius degrees under a humidified atmosphere containing 5% CO2 and 95% air. The medium contained 10% FBS, 2 mM L-glutamine, 50 U/ml penicillin 50 ug/ml streptomycin, and 250 ug/ml hygromycin and 500 ug/ml G418 (Invitrogen).
GR-translocation was measured beta-gal enzyme activity using the PathHunter Detection Kit containing cell membrane permeablizing reagent and beta-gal substrate (DiscoveRx, Fremont, CA). All compounds were screened as titrations from 0.6 nM to 46 uM final concentration. The assay was performed in 1536-well format as follows:
5 uL cell suspension (1,000 cells)/well
Incubation at 37 Celsius degrees for two hours
1.25 uL 1X detection buffer from the kit supplied by DiscoveRx
Incubation at room temperature for one hour
Read plate in luminescence mode in ViewLux plate reader (PerkinElmer)
Keywords: NIH Roadmap, MLSCN, MLI, MLSMR, GR-EFC, GREFC, qHTS, NCGC
Consider `CCn1c(=O)[nH]c2cc(Cl)c(Cl)cc21`, for which the Potency is > 46 µM (inactive).
The result for `COc1ccccc1N1CCN(CCCCN2C(=O)c3ccccc3C2=O)CC1` reads > 46 µM (inactive); that for `Fc1ccc(CN(C2=NCCN2)c2c(Cl)cccc2Cl)cc1`, > 46 µM (inactive); that for `NC/C=C\C(=O)O`, > 46 µM (inactive).
The result for `O=c1oc(Cl)c(Cl)c2ccccc12` reads > 46 µM (inactive); that for `O=C1Nc2ccc(I)cc2/C1=C/c1cc(Br)c(O)c(Br)c1`, > 46 µM (inactive); that for `O=C(O)C1=CCNCC1`, > 46 µM (inactive).
As for `CCCn1c(=O)c2c(ncn2C)n(CCC)c1=O`, the Potency is > 46 µM (inactive).
Turning to `CC(=O)C(C)=O`, the Potency was > 46 µM (inactive).
As to `N[C@@H](CS(=O)O)C(=O)O`, the Potency is > 46 µM (inactive).
`O=c1[nH]c2cc(Cl)ccc2c(O)c1-c1ccc(Oc2ccccc2)cc1`: the Potency is > 46 µM (inactive).
Turning to `O=c1onc2n1-c1cc(Br)ccc1OC2`, the Potency was > 46 µM (inactive).
As for `c1ccc(CN2CCC3(CCCc4ccccc43)CC2)cc1`, the figure is > 46 µM (inactive); as for `O=c1cc(-c2ccccc2)[nH]c2nc(Cl)ccc12`, > 46 µM (inactive).
As for `NC(N)=[N+]1CCc2ccccc2C1`, the figure is > 46 µM (inactive); as for `CCc1ccc2c(-c3cccc(Cl)c3)nc(=O)n(CC)c2n1`, > 46 µM (inactive).
The result for `Cc1nc(N=Nc2cc(S(=O)(=O)O)c3cc([N+](=O)[O-])cc(S(=O)(=O)O)c3c2)c(COP(=O)(O)O)c(C=O)c1O` reads > 46 µM (inactive).
On to `CN[C@H](CC(=O)O)C(=O)O`, for which the Potency was > 46 µM (inactive).
The result for `CCCC(=O)NCCc1c2n(c3ccc(OC)cc13)CCCc1ccccc1-2` reads > 46 µM (inactive); that for `N=C(N)SCCN`, > 46 µM (inactive); that for `Cc1nc(N=Nc2ccc(C(=O)O)cc2)c(COP(=O)(O)O)c(C=O)c1O`, > 46 µM (inactive).
The result for `CC(=O)NCCc1c[nH]c2ccc(O)cc12` reads > 46 µM (inactive).
On to `O=[N+]([O-])c1cccc2c(Br)[nH]nc12`, for which the Potency is > 46 µM (inactive).
As for `CCCCCCCC/C=C\CCCCCCCC(=O)NCCc1ccc(O)c(O)c1`, the figure is > 46 µM (inactive); as for `Nc1ccc(N2C(=O)c3ccccc3C2=O)c(Cl)c1`, > 46 µM (inactive).
On to `NC1(C(=O)O)CC1`, for which the Potency is > 46 µM (inactive).
`NC[C@@H]1O[C@H](c2ccccc2)Cc2c1ccc(O)c2O`: the Potency is > 46 µM (inactive).
As to `NC(=O)CNCCC(c1ccccc1)c1ccccc1`, the Potency was > 46 µM (inactive).
`O=C(OCCN1CCOCC1)C1(c2ccccc2)CCCCC1`: the Potency was > 46 µM (inactive).
With `O=C(O)C1CCNCC1`, the Potency is > 46 µM (inactive).
Consider `CC(C)(CO)Cc1cc(C(C)(C)C)c(O)c(C(C)(C)C)c1`, for which the Potency is > 46 µM (inactive).
Consider `c1ccc2nc(C3=NCCN3)ccc2c1`, for which the Potency was > 46 µM (inactive).
Regarding `COc1ccc(C(=O)NCc2cccnc2)cc1C(=O)NCc1cccnc1`, the Potency is > 46 µM (inactive) and > 20.6 µM (inactive).
As for `COc1ccccc1N1CCN(CCCNc2c(C)c(=O)n(C)c(=O)n2C)CC1`, the Potency was > 46 µM (inactive).
Consider `Nc1ncnc2c1ncn2C1CCCC1`, for which the Potency was > 46 µM (inactive).
As for `N[C@@H](Cc1c[nH]c2ccccc12)C(=O)O`, the figure is > 46 µM (inactive); as for `COc1ccc(-c2ccc(N)[n+](CCCC(=O)O)n2)cc1`, > 46 µM (inactive) and > 20.6 µM (inactive); as for `Cn1cc(C(=O)OCC2CCN(CCNS(C)(=O)=O)CC2)c2ccccc21`, > 46 µM (inactive).
On to `CCN1C(=O)C=CC1=O`, for which the Potency is > 46 µM (inactive).
With `CCSC(=N)N`, the Potency is > 46 µM (inactive).
